According to PubChem BioAssay AID588352 (The Scripps Research Institute Molecular Screening Center, 2011):
About 620 (0.17%) of roughly 360,000 compounds were called active. The full list was thinned out, with actives kept by preference. Unmarked numbers belong to inactive results.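 How the source made its calls: active means inhibition above a per-campaign cutoff, the mean of all compounds plus 3 SD (cut at about 60% in these data); inactive means the rest.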

Target: Nuclear receptor coactivator 3 (Homo sapiens) (UniProt Q9Y6Q9)
Assay: SRC3 coactivator transcriptional activity inhibitors, primary screen, cell-based, luminescence (AID 588352);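 further: 0% = DMSO-treated cells and 100% = gossypol-treated cells at 36 µM; higher means less SRC3-driven luciferase light from the GAL4 reporter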
Conditions: HEK293 GAL4-SRC3 luciferase reporter, at 3.6 µM, stronger effect = higher value

Nuclear receptor coactivator 3 (Homo sapiens), sequence (Q9Y6Q9 whole entry, looked up, the tested form may be a part): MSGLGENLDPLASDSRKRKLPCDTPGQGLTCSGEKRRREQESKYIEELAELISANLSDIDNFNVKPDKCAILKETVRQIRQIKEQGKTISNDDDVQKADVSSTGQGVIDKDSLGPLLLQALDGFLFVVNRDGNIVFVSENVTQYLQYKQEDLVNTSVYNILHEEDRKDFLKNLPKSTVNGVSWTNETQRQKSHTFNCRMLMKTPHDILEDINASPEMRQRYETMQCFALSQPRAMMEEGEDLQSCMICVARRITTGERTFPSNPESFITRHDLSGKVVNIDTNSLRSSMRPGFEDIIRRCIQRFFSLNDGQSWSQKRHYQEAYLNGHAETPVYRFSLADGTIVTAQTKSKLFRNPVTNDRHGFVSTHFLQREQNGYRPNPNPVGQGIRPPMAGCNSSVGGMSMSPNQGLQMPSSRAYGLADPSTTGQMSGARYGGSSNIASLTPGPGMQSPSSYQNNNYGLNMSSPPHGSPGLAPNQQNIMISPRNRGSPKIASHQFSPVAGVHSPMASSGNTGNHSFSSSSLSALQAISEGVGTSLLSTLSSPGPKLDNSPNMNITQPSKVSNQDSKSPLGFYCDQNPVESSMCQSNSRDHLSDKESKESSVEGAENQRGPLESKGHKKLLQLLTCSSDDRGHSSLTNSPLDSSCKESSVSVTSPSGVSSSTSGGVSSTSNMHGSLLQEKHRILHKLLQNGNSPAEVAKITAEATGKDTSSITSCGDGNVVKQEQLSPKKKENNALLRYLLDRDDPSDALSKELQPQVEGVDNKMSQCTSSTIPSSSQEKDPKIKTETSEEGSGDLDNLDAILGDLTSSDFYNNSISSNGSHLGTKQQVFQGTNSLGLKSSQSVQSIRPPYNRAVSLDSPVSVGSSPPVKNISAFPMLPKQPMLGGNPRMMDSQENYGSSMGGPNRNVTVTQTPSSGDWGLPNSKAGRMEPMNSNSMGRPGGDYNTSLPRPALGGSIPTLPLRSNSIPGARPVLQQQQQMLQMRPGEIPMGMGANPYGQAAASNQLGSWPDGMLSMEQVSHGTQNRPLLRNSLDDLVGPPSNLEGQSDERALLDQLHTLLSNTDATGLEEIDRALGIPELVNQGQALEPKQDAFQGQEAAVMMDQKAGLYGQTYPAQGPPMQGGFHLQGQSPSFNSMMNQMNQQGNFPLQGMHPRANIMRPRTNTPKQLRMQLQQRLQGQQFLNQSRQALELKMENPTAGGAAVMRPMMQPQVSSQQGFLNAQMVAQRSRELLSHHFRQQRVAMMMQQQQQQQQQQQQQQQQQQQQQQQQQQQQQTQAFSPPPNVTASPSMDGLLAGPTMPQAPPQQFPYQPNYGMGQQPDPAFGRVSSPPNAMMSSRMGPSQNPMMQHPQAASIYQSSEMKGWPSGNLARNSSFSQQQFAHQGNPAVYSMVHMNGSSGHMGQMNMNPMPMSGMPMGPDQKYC

Structure (SMILES)	inhibition
COc1ccc(OC)c(Nc2nc3ccccc3n3cnnc23)c1	9.44%
CC(CO)N1CCS(=O)(=O)CC1 (stereo not drawn)	19.6%
COc1cccc(OCc2cc(/C=N/NC(=O)c3nc(Cl)c(Cl)c(N)c3Cl)ccc2OC)c1	-12.8%
COc1ccc(CCNC(=O)CCc2cn(C)c3ccccc23)c(OC)c1	-10.8%
CCn1ncc(CNC(=O)C2(C)CC2(Br)Br)c1C (stereo not drawn)	-0.54%
COc1ccc(CNC(=O)COC(=O)C2=Cc3ccccc3OC2)cc1	-19.6%
CN(CC(=O)Nc1ccc(C(N)=O)cc1)S(=O)(=O)c1ccc2c(c1)OCCO2	-5.47%
CCCC(NCC(=O)Nc1ccccc1C(=O)NC1CC1)c1ccccc1 (stereo not drawn)	4.81%
COC(=O)/C(=C1\Oc2ccc(C(C)(C)C)cc2S1)C(F)(F)F	5.95%
C/C=C(/C)C(=O)O[C@@H]1c2cc3c(c4c2[C@@]2(CO4)C(=O)C(OC)=C(OC)C=C2C[C@@H](C)[C@H]1C)OCO3	-4.38%
COCCn1cnc2c1c(=O)n(CC(=O)NN)c(=O)n2Cc1ccccc1	1.62%
O=C(Cc1ccc(S(=O)(=O)N2CCOCC2)s1)Nc1ccc(Br)c(C(F)(F)F)c1	4.75%
Cc1ccsc1C(=O)OCC(=O)NCCc1ccccc1	-54.7%
CC(C)(CSc1nncn1/N=C/c1ccco1)NS(=O)(=O)c1ccc(Cl)cc1	0.37%
O=C1c2ccncc2C(=O)N1C1CCCCC1	-19.6%
COc1ccccc1Cn1c(C)nnc1-c1cnn(C)c1N	19.6%
FC(F)(F)c1cccc(-c2nc(COc3ccc(Cl)cc3Cl)no2)c1	12.2%
O=C(CC(O)(C(F)(F)F)C(F)(F)F)Nc1ccc(Cl)c(Cl)c1	80% (active)
CC(C)CC[n+]1ccn(C2=C([O-])c3ccccc3C(=O)/C2=N\S(=O)(=O)c2ccccc2)c1	-4.74%
Cc1cc(C)n(C(=O)c2ccc(C)c(S(=O)(=O)N3CCOCC3)c2)n1	12.7%
Cc1ccsc1C1C(C#N)=C(N)OC2=C1C(=O)CC(C)C2 (stereo not drawn)	-1.41%
Cc1noc(C)c1C(=O)N1CCC1(C)C(=O)NS(=O)(=O)c1ccc(C#N)cc1 (stereo not drawn)	-19.1%
O=C(NCCCCCCCCCNC(=O)C(F)(F)F)C(F)(F)F	-9.12%
COc1cc(NC(=O)C2=C(C)OCCS2)c(Cl)cc1C(=O)NCCCN1CCCC(C)C1 (stereo not drawn)	-22.7%

Structure (SMILES)	inhibition
Nc1cccc2c1C(=O)N(Cc1nnc(-c3ccccc3Br)o1)C2=O	7.44%
Cn1sc(=O)c2cc(S(=O)(=O)NC3CC3)ccc21	3.57%
CCCOc1ccc(Cc2c(O)nc(N)[nH]c2=O)cc1C	1.06%
C=CCN(c1ccc(Cl)cc1)S(=O)(=O)c1cccc(C(=O)OCC(=O)N(C)C)c1	16.1%
COCc1cc(=O)n2[nH]c(C)c(-c3ccccc3)c2n1	3.15%
CC1CCCC(C)N1C(=O)COC(=O)COc1ccccc1C#N (stereo not drawn)	13.1%
Clc1ccc(-c2nnc(-c3ccccc3)nc2N2CCSCC2)cc1	5.59%
N#Cc1ccccc1S(=O)(=O)N1CCN(C(=O)c2cc(-c3ccccc3)nn2-c2ccccc2)CC1	4.59%
Cc1ccc(C(c2sc3nc(C)nn3c2O)N2CCN(c3ccccc3)CC2)cc1 (stereo not drawn)	-21.5%
CC(C)[C@@H](C(=O)OCC(=O)c1ccc2c(c1)NC(=O)CO2)N1C(=O)c2ccccc2C1=O	-6.83%
CCN1/C(=C\c2ccc3ccccc3[n+]2CC)Sc2cc(C)ccc21	64.7% (active)
Cc1nc(CNS(=O)(=O)c2ccc(Oc3ccccc3)cc2)cs1	13.4%
CN(C)CC(C)(C)CNC(=O)c1cc(Br)cc(Br)c1O	-17%
Cc1cc(S(=O)(=O)NC2CCCC2)ccc1-n1cnnn1	2.04%
Cc1cccc(-n2c(Cc3cc(=O)[nH]c(=O)[nH]3)nnc2SC(C)C)c1	1.68%
CCn1c(/C=N/NC(=O)c2ccc(OC)cc2)nc2ccccc21	15.7%
CCCCCCCCn1c2c(c(=N)c3c1CCC3)CCCC2	80% (active)
CC(OC(=O)c1ccc(NS(=O)(=O)c2ccc3[nH]c(=O)[nH]c3c2)cc1)C(=O)Nc1cccc(Cl)c1Cl (stereo not drawn)	4.52%
CCc1nc2ccc(C(=O)NCc3ccc(OC)cc3)cn2c1N(CC)Cc1cccc(Br)c1	0.61%
COc1ccc(-c2nc(N)ncc2-c2ccc(Cl)cc2)c(O)c1	1.54%
Cc1cc(=O)oc2c(C(=O)c3ccccc3)c(OCC(N)=O)ccc12	14.2%
COc1cc(OC)cc(-c2c(-c3cccs3)c3cc(-c4ccc(OC)cc4F)ccc3n2C)c1	-12.6%
FC(F)(F)c1cc(C(F)(F)F)c2ccc(N3CCN(c4ccccc4)CC3)nc2n1	1.84%
CC1(C)CC(N2CCN(C(c3ccccc3)c3ccccc3)CC2)=CC(=[N+]2CCCCC2)C1	80% (active)

Structure (SMILES)	inhibition
C/C(=C\c1ccccc1)C1NC(=O)c2c(sc3c2CCCC3)N1 (stereo not drawn)	21.8%
O=C(NCC1(N2CCCCC2)CCCCC1)c1ccc(NS(=O)(=O)c2ccc(F)cc2)cc1	-2.32%
O=S(=O)(NCCc1ccc(Cl)cc1)c1cccs1	14%
COc1cccc(/C=C(/CC(=O)Nc2ccc(N3CCOCC3)cc2)c2nc3ccccc3s2)c1	7.57%
Cc1ccc(OC(=O)c2ccccc2C(=O)OCC(F)(F)C(F)F)cc1	12%
O=C(O)CCC(=O)Nc1ccc(OCC2CCCO2)cc1 (stereo not drawn)	4.7%
C[C@H](C(=O)CC(=O)OC(C)(C)C)[C@H](O)c1ccc(C(F)(F)F)cc1	4.25%
O=C(CN1C(=O)c2ccccc2S1(=O)=O)N1CCc2ccccc21	78.1% (active)
COCc1ccc(C(=O)NC2CC(C)(C)Cc3c2cnn3-c2ccc(C)cc2)o1 (stereo not drawn)	16.3%
N=c1c2c(-c3ccccc3)c(-c3ccccc3)n(Cc3ccccc3)c2ncn1CCCO	62.7% (active)
COc1cccc2c(C)c(C(=O)O)[nH]c12	4.08%
N#C/C(=C(\O)CCl)c1nnc2n1CCCCC2	9.47%
Cc1ccc(/C=N/NC(=O)C2=NNC(c3ccccc3)(c3ccccc3)C2)c(O)c1	65% (active)
COc1c(F)c(F)c(C(=O)O)c(Nc2ccccc2C)c1F	3.91%
COc1ccc(C(=O)Nc2ccccc2C(=O)N/N=C/c2ccc(O)c(OC)c2)cc1	69.8% (active)
O=S(=O)(/C=C/c1ccccc1)N1CCNCC1	18.6%
CC1(C(=O)NS(=O)(=O)c2ccc(C#N)cc2)CCN1C(=O)c1ccc(C2CCCCC2)cc1 (stereo not drawn)	8.43%
CN(Cc1cccs1)C(=O)CN1C(=O)c2ccccc2S1(=O)=O	-22.1%
CC(C)CC(CO)N1CCN(C(=O)c2ccc(Cl)cc2Cl)CCC1=O (stereo not drawn)	5.22%
CCOC1=C2[C@@H](CN(S(=O)(=O)c3ccc(C)cc3)[C@H]2c2ccccc2F)[C@H]2C(=O)N(Cc3ccccc3)C(=O)[C@H]2C1	2.22%
CCNC(=O)C1(C)CCCN1C(=O)c1ccc(N(C)C)cc1 (stereo not drawn)	-7.5%
Cc1ccsc1C(=O)OCC(=O)c1cc(C)n(CC2CCCO2)c1C (stereo not drawn)	80.6% (active)
CCc1nnc(NC(=O)CCN(c2ccc(C)cc2)S(=O)(=O)c2ccccc2)s1	3.02%
Cc1cc(C)c(C2C3=C(Nc4c2c(C)nn4-c2ccccn2)c2ccccc2C3=O)c(C)c1 (stereo not drawn)	9.07%

Structure (SMILES)	inhibition
CCOC(=O)c1csc(CCNC(=O)c2oc3c(Cl)cc(C)cc3c2C)n1	-12.1%
CCc1c(O)nc(SCC(=O)Nc2ccccc2)n(C(C)CC)c1=O (stereo not drawn)	-6.38%
COc1cccc(OC)c1C(=O)OCC(=O)/C(C#N)=C(\C)N	7.58%
Clc1cccc(Cl)c1Cn1nnc(-c2cccs2)n1	-55.9%
CCOC(=O)c1[nH]cnc1C(=O)NC1CCCCC1	-23%
Cc1ccc(C)c(S(=O)(=O)N2CC(=O)Nc3ccccc32)c1	22.6%
O=C(NNS(=O)(=O)Cc1ccccc1)c1ccc([N+](=O)[O-])cc1	-12.1%
Cc1cccc(-[n+]2c(-c3cccc(Br)c3)[nH]c3nc4ccccc4nc32)c1	18.1%
O=C1NC(=Nc2ccc(Cl)cc2)SC1Cc1cccc(Cl)c1Cl (stereo not drawn)	11.5%
Cc1cccc(Cn2cnc3c(N)c(C)c(C)cc32)c1	8.42%
Nc1nc(SCC(=O)NNc2c(Cl)cc(Cl)cc2Cl)n[nH]1	18%
CC(C)C(c1nnnn1C1CCCCC1)N1CCN(C(=O)c2ccco2)CC1 (stereo not drawn)	-1.28%
CCc1nc2ccc(C(=O)NC3CCN(Cc4ccccc4)CC3)cn2c1N(C)CCN1CCOCC1	14.3%
Cc1nc2c(ncn2-c2ccccc2)c(=O)n1NC(=O)CN1CCCC1	6.67%
COc1ccc(NC2CCCN(C(=O)c3ccccc3-c3ncc[nH]3)C2)cc1 (stereo not drawn)	-11.7%
Cc1nn(CC(=O)NC2CCCCC2)c(=O)c2cccn12	-10.9%
CC(C)OC(=O)c1ccc(NCc2cc(O)ccc2O)cc1Cl	-31.6%
O=C(O)CCCn1cc(NC(=O)COc2cccc(Cl)c2)cn1	19.3%
C=CCSc1nnc(Cn2c(=O)sc3ccccc32)n1C	5.67%
CN(CC(=O)Nc1c(Cl)cccc1Cl)C(=O)CC1OC(=O)c2ccccc21 (stereo not drawn)	12.4%
CC(C)[C@H](NC(=O)N1CC(=O)Nc2ccccc21)C(=O)N[C@@H](Cc1c[nH]c2ccccc12)C(=O)O	11.1%
